Screens from PubChem BioAssay.
Hits are enriched below; roughly 8% of the tested compounds scored in any of these assays.
HT1080-NT tox: qHTS for induction of synthetic lethality in tumor cells producing 2HG: qHTS for the HT-1080-NT fibrosarcoma cell line; HT-1080-NT fibrosarcoma viability, CellTiter-Glo ATP luminescence, 48 h; Potency, µM (highest dose often 46.1 µM), inactives show at the top dose activity, negative = less viability, usual class: cytotoxic; actives 1.6% (n = 360,000);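 note: NT is the 2HG producing partner of a matched IDH1 knockdown line; 0% = DMSO-treated cells and -100% = media-only wells without cells; nearly all actives have a fitted effect of over 55% in size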
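A 48-hour cytotoxicity screen used HT-1080-NT cells plated 2 hours before compound delivery. ATP-based CellTiter-Glo luminescence measured viability, normalized to DMSO and no-cell controls.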
KB-3-1 tox: qHTS assay for MDR1-selective chemotherapeutics: Primary screen using the parental adenocarcinoma cell KB-3-1 | Potency, µM (highest dose often 46.1 µM), most hits filed as cytotoxic | KB-3-1 viability, CellTiter-Glo ATP luminescence, 72 h | actives 1.4% (n = 400,000); note: % is set by controls: 0 for no effect and ±100 for the full control effect; nearly all actives have a fitted effect of over 60% in size
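Using CellTiter-Glo luminescence, growth of non-resistant KB-3-1 adenocarcinoma cells is assessed 72 h after pin-tool compound addition at 37 °C. Normalized responses across the concentration series yield fitted curves.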
HT1080 IDH1KD tx: qHTS for induction of synthetic lethality in tumor cells producing 2HG: qHTS for the HT-1080-IDH1KD cell line. Potency, µM (titrated, usually from 46.1 µM), without a hit: top-dose activity, negative = toxicity, hits mostly cytotoxic. AID 686971, 2013. actives 2% (n = 360,000). HT-1080 IDH1 knockdown viability, ATP luminescence, 48 h;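 note: 0% = DMSO wells and -100% = cell-free medium wells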
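Luminescent ATP read-out (CellTiter-Glo, 10 min at room temperature) after 48 h compound exposure at 37 °C gave viability of IDH1-knockdown HT-1080 cells. Activity was normalised to DMSO and cell-free wells, then fitted as concentration-response curves.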
SW480 rerep: A quantitative high throughput screen for small molecules that induce DNA re-replication in SW480 colon adenocarcinoma cells | SW480 DNA re-replication, Hoechst DNA content imaging, 48 h | Potency, µM (series often up to 46.1 µM), without a hit: at the highest dose re-replication activation, usual class: activators | AID 624297, 2012 | actives 1.8% (n = 340,000); note: % of control where 0% means no effect; nearly all actives have a fitted effect of over 55% in size
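First, 250 cells per well were seeded. Next, compound or vehicle (23 nL) was pinned in, plates sat 48 hr at 37 C. Finally Hoechst was added for 40 min before fluorescence scanning.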
KB-V1 MDR tox: qHTS assay for MDR1-selective chemotherapeutics: Primary screen using the drug-selected MDR subline cells KB-V1. KB-V1 MDR cells viability, CellTiter-Glo, 72 h. Potency, µM (titrated, usually from 46.1 µM), hits mostly cytotoxic. actives 3.4% (n = 400,000); note: % is set by controls: 0 for no effect and ±100 for the full control effect; nearly all actives have a fitted effect of over 60% in size
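Following 72 h at 37 degrees C with compound, KB-V1 cell viability was read by CellTiter-Glo luminescence, medium being phenol-red-free DMEM plus 10% FBS; concentration-response parameters came from normalized, curve-fitted qHTS data.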
MCF10A rerep: A quantitative high throughput screen for small molecules that induce DNA re-replication in MCF 10a normal breast cells | Potency, µM (top dose mostly 46.1 µM), inactives show at the top dose activity, positive = re-replication, actives largely listed as activators | actives 2.9% (n = 350,000) | AID 624296, 2012 | MCF 10A DNA re-replication, Hoechst nuclear intensity, 48 h; note: % of control where 0% means no effect; nearly all actives have a fitted effect of over 50% in size
* = called active by the depositor; i = inactive; ? = inconclusive; · = no result given; [ ] = another dose, or the depositor's remark. Calls come from the whole dose curve; as a rule, active = well fitted curve in the direction sought with a large enough effect; inconclusive = small, poorly fitted or top-dose-only effect, or another doubt; inactive = no such curve, though single readings can be large; an effect the other way counts as inactive or inconclusive. Potency is the fitted concentration of half-maximal effect.

SMILES	HT1080-NT tox	KB-3-1 tox	HT1080 IDH1KD tx	SW480 rerep	KB-V1 MDR tox	MCF10A rerep
O=C1CC(N2CCN(C3CC(=O)N(CCc4ccccc4)C3=O)CC2)C(=O)N1CCc1ccccc1 (stereo not given)	-20%	i	2%[9.24 µM]	6%	?	-8%
COc1cc(-c2cnc3c(NC=O)cc(-c4cccc(C(F)(F)F)c4)cn23)cc(OC)c1OC	?	?	?	·	23µM*	·
COc1cc(-c2cc(NC=O)c3ncc(-c4ccc(F)cc4)n3c2)cc(OC)c1OC	?	i	?	·	?	·
COc1ccc(S(=O)(=O)N2CCC(C(=O)NCCC(=O)Nc3cccc(Cl)c3)CC2)cc1	-4%	i	-13%	?	i	21µM*
Cc1ccccc1NS(=O)(=O)c1cc(C(=O)N2CCc3ccccc3C2)ccc1C	-14%	i	-4%	-1%	7.3µM*	?
COc1ccc(NC(=O)CCC(=O)c2cccs2)cc1S(=O)(=O)Nc1ccc(Cl)cc1	-5%	?	0.82µM*	-10%	7.3µM*	-2%
CCNc1ccc(Br)cc(C(=O)/C=C/c2ccc3c(c2)OCO3)c1=O	-4%	i	-5%	?	i	18µM*
CC(=O)/C(=N/Nc1ccccc1)N1CCOCC1	5µM*	i	-16%	-10%	i	22%
CC(C)(CO)NCc1c(OCc2ccc(Cl)cc2)ccc2ccccc12	?	23µM*	?	?	i	?
CCn1cc(C(=O)NCc2ccco2)c(=O)c2cc(S(=O)(=O)N3CCCCCC3)ccc21	15µM*	21µM*	?	-2%	i	?
COc1ccccc1OC(C)C(=O)Nc1cccc(-c2nc3ccccc3o2)c1 (stereo not given)	·	i	·	·	i	·
Cc1ccc(S(=O)(=O)Nc2cccc3ncccc23)s1	?	5.8µM*	?	?	?	4.6µM*
CC(=O)c1cccc(NC(=O)Cn2nc(-c3ccc(Cl)cc3)ccc2=O)c1	0%	i	0%	-52%	?	0.58µM*
COc1ccc2c(-c3ccccc3)cc3nnnn3c2c1	4%	i	2%	132%	i	2.6µM*
OCCN1CCN(c2nc(-c3ccccc3)c3cc(Cl)ccc3n2)CC1	?	?	?	15µM*	i	?
Cc1nn(Cc2ccccc2Cl)c2sc(C(=O)NCCCn3ccnc3)cc12	-3%	i	-23%	0%	i	?
O=C(NCc1ccccc1)c1cccc(COc2ccc3c(c2)CCC3)c1	-3%	i	-9%	11%	16µM*	3%
Cc1cc(C)c2c(CC(=O)NCc3ccco3)coc2c1	?	?	?	14%	15µM*	?
Clc1ccc(-c2nc(N3CCOCC3)nc3ccccc23)cc1	6%	i	26%	17%	i	22%
CN1CCCC(C#CC(O)(c2ccccc2)c2ccccc2)C1 (stereo not given)	6%	i	2%	-5%	i	-23%
CC(C)[C@H](CN1CCC[C@H]1CN1C(N)=NC[C@H]1C(C)C)N1C[C@@H](Cc2ccccc2)N(CCCC2CCCC2)C1=N	0%	i	1%	-4%	i	?
CC(C)CN(C(=O)c1ccc(-n2cncn2)c([N+](=O)[O-])c1)C1CCS(=O)(=O)C1 (stereo not given)	5%	i	5%	-4%	i	7%
O=C(Nc1ccc(Cl)cc1Cl)c1cccc(N2C(=O)C=CC2=O)c1	?	i	?	8.2µM*	i	13µM*
Cc1ccc(-n2nnnc2SCC(=O)Nc2cccnc2Cl)cc1	-5%	i	-15%	?	i	23%
O=C(CC(C(=O)N1CCc2ccccc21)n1ccnc1)N1CCc2ccccc2C1 (stereo not given)	-1%	i	?	1%	8.2µM*	15%
SMILES	HT1080-NT tox	KB-3-1 tox	HT1080 IDH1KD tx	SW480 rerep	KB-V1 MDR tox	MCF10A rerep
COc1ccc(NC(=O)c2cccs2)cn1	?	i	26%	-3%	?	-4%
CCCn1nnnc1NCc1cccc(Cl)c1	2%	i	7%	-7%	i	-3%
O=C(CSc1ncc2c(n1)-c1ccccc1N(Cc1ccc(F)cc1)S2(=O)=O)c1ccc(Br)cc1	·	i	·	·	i	·
O=C(NCc1cccnc1)c1ccc(NC(=O)c2ccc(Br)cc2)cc1	12µM*	i	5.8µM*	-3%	i	12%
COC(=O)c1ccc(NC(=O)CSC2=NCCN2)cc1	?	?	-24%	?	?	15µM*
OC(CNCc1ccccc1F)COc1cccc2ccccc12 (stereo not given)	?	i	15µM*	21µM*	i	?
COc1ccc(-c2c(C#Cc3ccc(N(C)C)cc3)c3ccccc3n2C)cc1	-2%	i	-12%	?	i	?
Cc1ccc(C(=O)N2CCCCC2)cc1NC1=C(Cl)C(=O)N(Cc2ccccc2)C1=O	?	?	?	?	i	8.2µM*
CC(/C=C1\SC(=Nc2cccnc2)NC1=O)=C\c1ccccc1	-16%	16µM*	0%	22%[9.22 µM]	8.2µM*	1.6µM*
